Test results published in PubChem BioAssay AID2429 (National Center for Advancing Translational Sciences (NCATS), 2010).
The list shows a part of the results. The source made the active and inactive calls. The call rests on the fitted dose curve.

molecular target: 15-hydroxyprostaglandin dehydrogenase [NAD(+)] (Homo sapiens) (UniProt P15428); test: Confirmation qHTS Assay for Inhibitors of HPGD (15-Hydroxyprostaglandin Dehydrogenase); conditions: recombinant HPGD, NADH fluorescence, PGE2 substrate
Source text: Assay Overview: Human 15-Hydroxyprostaglandin dehydrogenase (HPGD) catalyzes the inactivation of prostaglandin E2, and plays a major role in cancer biology by antagonizing the oncogenic potential of cyclooxygenase type 2 (COX2). Assays are available, based on absorbance/fluorescence increase of NADH with the substrate 15-OH prostaglandin E2. Inhibition of HPGD activity was screened by utilizing prostaglandin as an electron donor and NAD+ as an electron acceptor/cofactor. An increase in the fluorescence intensity due to conversion of NAD+ to NADH was used to measure the enzyme activity. This assay is a confirmation screen of primary qHTS protocol (See AID 894). References 1. Myung SJ, Rerko RM, Yan M, Platzer P, Guda K, Dotson A, Lawrence E, Dannenberg AJ, Lovgren AK, Luo G, Pretlow TP, Newman RA, Willis J, Dawson D, Markowitz SD. 15-Hydroxyprostaglandin dehydrogenase is an in vivo suppressor of colon tumorigenesis. Proc Natl Acad Sci U S A. 2006 Aug 8;103(32):12098-102. 2. Yan M, Rerko RM, Platzer P, Dawson D, Willis J, Tong M, Lawrence E, Lutterbaugh J, Lu S, Willson JK, Luo G, Hensold J, Tai HH, Wilson K, Markowitz SD. 15-Hydroxyprostaglandin dehydrogenase, a COX-2 oncogene antagonist, is a TGF-beta-induced suppressor of human gastrointestinal cancers. Proc Natl Acad Sci U S A. 2004 Dec 14;101(50):17468-73. 3. Yang L, Amann JM, Kikuchi T, Porta R, Guix M, Gonzalez A, Park KH, Billheimer D, Arteaga CL, Tai HH, Dubois R, Carbone DP, Johnson DH. Inhibition of Epidermal Growth Factor Receptor Signaling Elevates 15-Hydroxyprostaglandin Dehydrogenase in Non-Small-Cell Lung Cancer. Cancer Res. 2007 Jun 15;67(12):5587-5593. NIH Chemical Genomics Center [NCGC] Structural Genomics Consortium [SGC]
Buffer: 50 mM Tris-HCl, 0.01% Tween 20, pH 8. Enzyme Buffer: 50 mM Tris-HCl, 0.5 mM NAD+ and 0.01% Tween 20, pH 8. Reagents/Controls: Buffer in columns 3 and 4 as negative control (no enzyme). Substrate/cofactor solution: 1 mM NAD+ and 30 uM prostaglandin (Sigma, prostaglandin E2, # P5640) final concentrations dispensed throughout the plate. Enzyme: 20 nM HPGD final concentration in columns 1, 2, 5-48. Column 1 and 2 is neutral (100% activity). A titration of control inhibitor GW5074 (G6416 Sigma-Aldrich, St. Louis, MO) top concentration 10 mM in DMSO, then 1:2 dilution for a total of 16 concentrations in duplicate) was pin-transferred into column 2. Assay Steps: Three uL of enzyme were dispensed to 1536-well Greiner black solid bottom plates. Compounds and control inhibitor (23 nL) were transferred via Kalypsys PinTool. The plates were incubated for 15 min at room temperature, and then 1 uL of substrate/cofactor solution was added to start the reaction. The plates were immediately transferred to and read 5 times every 30 seconds on ViewLux High-throughput CCD imager (Perkin-Elmer) using 360 nm excitation and 450 nm emission fluorescence protocol. The fluorescence intensity difference between the last and the first time points was used to compute reaction progress.

Sequence of 15-hydroxyprostaglandin dehydrogenase [NAD(+)] (Homo sapiens) (P15428 whole entry, looked up): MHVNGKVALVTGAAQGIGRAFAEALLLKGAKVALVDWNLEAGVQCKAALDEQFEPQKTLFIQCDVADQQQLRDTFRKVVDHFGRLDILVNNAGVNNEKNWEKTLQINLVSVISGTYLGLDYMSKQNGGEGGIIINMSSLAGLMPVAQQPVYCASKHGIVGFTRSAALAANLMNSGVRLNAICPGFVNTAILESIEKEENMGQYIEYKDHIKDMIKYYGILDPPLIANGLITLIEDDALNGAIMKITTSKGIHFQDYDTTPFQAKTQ

Potency, active:
CC1CCN(C(=O)c2ccc(CSc3ccc(Cl)cc3)cc2)CC1 0.631 µM, CC1CCN(C(=O)c2cc3nc(C4CC4)cc(C(F)(F)F)n3n2)CC1 3.98 µM, O=C(c1ccc(CSc2ccccc2)cc1)N1CCCCCC1 0.224 µM, CN(c1ccc(C(=O)N2CCc3ccccc3C2)cc1)S(C)(=O)=O 14.1 µM, Cc1ccnc(-n2sc3ccccc3c2=O)n1 3.16 µM
